The whole screen tested about 63,000 compounds, of which about 1,100 (1.7%) were called active. The sample holds actives, similar compounds and a random draw of the others, so the mix is not that of the screen. No stated cut-off is given here; in the data, active means cytotoxicity above about 50%; inactive means the rest. Potency and affinity values are given separately.

This experiment is described as follows: HPDE-C7 pancreatic duct cell viability loss – fluorescence, HTS (AID 430).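 Further: cells exposed to compound for 48 hours before viability readout; 0% = vehicle and 100% = reference cytotoxic drug.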 Particulars: HPDE-C7 pancreatic duct cells viability, at 10 µM, stronger effect = higher value.
Regarding `CC1Cc2cc(C(=O)O)ccc2O1` (centres undefined), the cytotoxicity was -26.7% (inactive).

`CCCCCCn1c(SCC(=O)OC)nc2c1c(=O)[nH]c(=O)n2C`: the cytotoxicity is 3.9% (inactive).

Take `Cc1ccc(-c2cc(-c3ccc(Cl)cc3)c(C#N)c(N)n2)o1`: the cytotoxicity was 64.4% (active).

With `CCOC(=O)Nc1ccc(S(=O)(=O)Nn2cnnc2)cc1`, the cytotoxicity was -3.3% (inactive).

Turning to `CCOC(=O)N1CCN(C(=O)CSc2nnc(-c3cccc(OC)c3)o2)CC1`, the cytotoxicity was -7.7% (inactive).

For the compound `Cc1nn(C)c(C)c1S(=O)(=O)N1CCC(C(=O)NC2CCCCCC2)CC1`, the cytotoxicity was 3.3% (inactive).

As to `CCC(C)C(NC(=O)C1CCC(C)CC1)C(=O)NC(C(=O)OC)C(C)C` (centres undefined), the cytotoxicity was -5.2% (inactive).

Regarding `COc1cc(OC)cc(C(=O)Nc2ccc(-c3nc4ccccc4o3)cc2)c1`, the cytotoxicity was 74.2% (active).

As to `Cc1cc(C(=O)NCC2CCCO2)n(-c2ccccc2)n1` (centres undefined), the cytotoxicity is 0.2% (inactive).

As to `CCOC(=O)c1cccc(S(=O)(=O)N(CCO)Cc2cc3cc(OC)c(OC)cc3[nH]c2=O)c1`, the cytotoxicity was -19.4% (inactive).

Consider `Cc1ccccc1-c1cc(-c2ccccc2O)n[nH]1`, for which the cytotoxicity is 25.4% (inactive).

For the compound `FC(F)(F)c1cc(-c2ccco2)nc(-n2nc(C(F)(F)F)cc2C2CC2)n1`, the cytotoxicity was 5.7% (inactive).

As to `COCCOC(=O)c1[nH]c2c(c1C)C(=O)CC(c1ccco1)C2` (centres undefined), the cytotoxicity is 60.3% (active).

Take `CCOC(=O)CSc1nnc(-c2ccc(S(=O)(=O)N3CCC(C)CC3)cc2)o1`: the cytotoxicity is 2% (inactive).

Take `CNC(=O)CCn1nc(-c2ccc(Cl)cc2)c2ccccc2c1=O`: the cytotoxicity was 10.8% (inactive).

On to `N#CCCn1cc(C(CC(=O)c2ccc(Br)cc2)C(=O)O)c2ccccc21` (centres undefined), for which the cytotoxicity was -21.4% (inactive).

As to `COc1ccc(Cl)cc1N(CC(=O)N1CCN(Cc2ccccc2)CC1)S(C)(=O)=O`, the cytotoxicity was -0.8% (inactive).

In the case of `Cc1ccc2c(c1)c1c(n2CC(O)Cn2nc(C)c(Br)c2C)C(=O)CCC1` (centres undefined), the cytotoxicity was -7.3% (inactive).

As to `COc1cccc(OCc2nc3ccccc3c(=O)n2N)c1`, the cytotoxicity is -8.2% (inactive).

In the case of `COC(=O)c1ccc(-c2ccco2)n1Cc1nc(-c2ccc(OC)c(OC)c2)oc1C`, the cytotoxicity was 71.6% (active).

On to `CC(C)(C)OC(=O)N[C@@H](Cc1ccccc1)c1nnc(S(=O)(=O)Cc2cccc(F)c2)o1`, for which the cytotoxicity is -10.9% (inactive).

On to `CCOc1ccc(-c2nc(CSCC(=O)N3CCN(C(=O)c4ccco4)CC3)c(C)o2)cc1`, for which the cytotoxicity was -10.8% (inactive).

For `Cn1c(=O)n(C)c2cc(NS(C)(=O)=O)ccc21`, the cytotoxicity was -29.4% (inactive).

As to `O=C1N(S(=O)(=O)c2ccccc2F)C(=O)C2(CCCC2)N1S(=O)(=O)c1ccccc1F`, the cytotoxicity was -2.1% (inactive).

For `CCOC(=O)N1CCN(C(=O)CSc2nnc(-c3ccc(C(C)(C)C)cc3)o2)CC1`, the cytotoxicity was 2.6% (inactive).

As for `COc1ccc(C(=O)c2sc(NC(C)C)nc2N)cc1OC`, the cytotoxicity is -6.1% (inactive).

`CCOC(=O)c1c(C)oc2c1c(C=NC1CCS(=O)(=O)C1)c(O)c1ccccc12` (centres undefined): the cytotoxicity was 28.9% (inactive).

As to `CCOC(=O)c1cc(C)n(CCc2ccccc2)c1C`, the cytotoxicity was -7.6% (inactive).

With `CC(C)Cc1ccc(C#N)c(SCC(N)=O)n1`, the cytotoxicity is -5.5% (inactive).

Values taken from PubChem BioAssay AID430 (Sanford-Burnham Center for Chemical Genomics, 2006).
